40 compounds from the supplement of paper PMC9023506 can be followed below.

SMILES strings stand for the structures. Structures can show the parent of a compound that is named as a salt.

In the assay the test system is Danio rerio larvae (5 dpf). Nature of the assay: optomotor response to fast red moving lines, difference vs DMSO (percentage points (treated minus DMSO)); higher = more of the behaviour than the DMSO vehicle control. Particulars: 10 µM; exposure time: 3 h pre-incubation + 3 h imaging. As to the method:
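5-dpf wild-type zebrafish larvae were imaged in 96-well plates. They were treated with 190 Tocris FDA-approved drugs at 10 µM (1 µl/ml DMSO) for 3 h before and 3 h during imaging at 28.5 °C, 48 larvae per drug. Automated image analysis gave % time moving and optomotor responses. Values are drug group mean minus DMSO vehicle mean (n=844), in percentage points, for 10 behaviours.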
As to `C[C@@H](O[C@H]1OCCN(Cc2n[nH]c(=O)[nH]2)[C@H]1c1ccc(F)cc1)c1cc(C(F)(F)F)cc(C(F)(F)F)c1` [Aprepitant], the optomotor response came to 7.32.

For the compound `O=C(O)C[C@H](O)C[C@H](O)/C=C/c1c(C2CC2)nc2ccccc2c1-c1ccc(F)cc1` [Pitavastatin calcium], the optomotor response amounted to 9.78.

Regarding `OC(c1cc(C(F)(F)F)nc2c(C(F)(F)F)cccc12)C1CCCCN1` (stereo not given) [Mefloquine hydrochloride], the optomotor response was -3.95.

For `CCOC(=O)[C@H](CCc1ccccc1)N[C@@H](C)C(=O)N1[C@H](C(=O)O)C[C@@H]2CCC[C@@H]21` [Ramipril], the optomotor response was -1.3.

With `Cc1cn([C@H]2C=C[C@@H](CO)O2)c(=O)[nH]c1=O` [Stavudine], the optomotor response is -8.38.

Take `O=C(O)CCCc1ccccc1` [Sodium 4-Phenylbutyrate]: the optomotor response was -11.

Turning to `CC/C(=C(\c1ccccc1)c1ccc(OCCN(C)C)cc1)c1ccccc1` [Tamoxifen citrate], the optomotor response was -8.84.

As to `O=C1CCc2ccc(OCCCCN3CCN(c4cccc(Cl)c4Cl)CC3)cc2N1` [Aripiprazole], the optomotor response stood at 7.59.

As for `Nc1nc(Cl)nc2c1ncn2[C@@H]1O[C@H](CO)[C@@H](O)[C@@H]1F` [Clofarabine], the optomotor response is -10.5.

As for `CN(CCOc1ccc(CC2SC(=O)NC2=O)cc1)c1ccccn1` (stereo not given) [Rosiglitazone], the optomotor response was -14.3.

As for `CC(C)c1ccc2oc3nc(N)c(C(=O)O)cc3c(=O)c2c1` [Amlexanox], the optomotor response was -1.36.

`CCCCCOC(=O)Nc1nc(=O)n([C@@H]2O[C@H](C)[C@@H](O)[C@H]2O)cc1F` [Capecitabine]: the optomotor response came to 5.07.

On to `CC(C)n1c(/C=C/C(O)CC(O)CC(=O)O)c(-c2ccc(F)cc2)c2ccccc21` (stereo not given) [Fluvastatin sodium], for which the optomotor response is -5.56.

Turning to `O=C(NCC1CCCCN1)c1cc(OCC(F)(F)F)ccc1OCC(F)(F)F` (stereo not given) [Flecainide acetate], the optomotor response was determined as 1.94.

Take `C#CCN[C@@H]1CCc2ccccc21` [Rasagiline mesylate]: the optomotor response stood at 0.354.

On to `N[C@@H]1[C@H]2CN(c3nc4c(cc3F)c(=O)c(C(=O)O)cn4-c3ccc(F)cc3F)C[C@@H]12` [Trovafloxacin mesylate], for which the optomotor response is -4.84.

As for `Nc1nc(F)nc2c1ncn2[C@@H]1O[C@H](CO)[C@@H](O)[C@@H]1O` [Fludarabine], the optomotor response was -4.77.

Turning to `Nc1ccn([C@@H]2O[C@H](CO)[C@@H](O)C2(F)F)c(=O)n1` [Gemcitabine hydrochloride], the optomotor response was determined as 5.64.

Consider `CCC(=O)O[C@]1(C(=O)SCF)[C@H](C)C[C@H]2[C@@H]3C[C@H](F)C4=CC(=O)C=C[C@]4(C)[C@@]3(F)[C@@H](O)C[C@@]21C` [Fluticasone propionate], for which the optomotor response was -7.85.

In the case of `CCOc1ccccc1OCCN[C@H](C)Cc1ccc(OC)c(S(N)(=O)=O)c1` [Tamsulosin hydrochloride], the optomotor response is -10.3.

`N#C[C@@H]1C[C@@H]2C[C@@H]2N1C(=O)[C@@H](N)C12CC3CC(CC(O)(C3)C1)C2` [Saxagliptin hydrochloride]: the optomotor response is -7.58.

On to `O=c1n(CCCN2CCN(c3cccc(Cl)c3)CC2)nc2ccccn12` [Trazodone hydrochloride], for which the optomotor response was 5.34.

`OC(CNCC(O)C1CCc2cc(F)ccc2O1)C1CCc2cc(F)ccc2O1` (stereo not given) [Nebivolol hydrochloride]: the optomotor response was -19.6.

For `Nc1nc2[nH]cc(CCc3ccc(C(=O)N[C@@H](CCC(=O)O)C(=O)O)cc3)c2c(=O)[nH]1` [Pemetrexed], the optomotor response was -14.2.

Regarding `Cc1ccc(NC(=O)c2ccc(CN3CCN(C)CC3)cc2)cc1Nc1nccc(-c2cccnc2)n1` [Imatinib mesylate], the optomotor response was found to be 1.11.

Turning to `CC#C[C@]1(O)CC[C@H]2[C@@H]3CCC4=CC(=O)CCC4=C3[C@@H](c3ccc(N(C)C)cc3)C[C@@]21C` [Mifepristone], the optomotor response is -1.97.

Consider `OCc1cc(C(O)CNCCCCCCOCCCCc2ccccc2)ccc1O` (stereo not given) [Salmeterol xinafoate], for which the optomotor response was -5.49.

In the case of `Nc1nc(NC2CC2)c2ncn([C@H]3C=C[C@@H](CO)C3)c2n1` [Abacavir hemisulfate], the optomotor response is -1.18.

As to `Nc1ncn([C@H]2C[C@H](O)[C@@H](CO)O2)c(=O)n1` [Decitabine], the optomotor response was 1.67.

Consider `CN1CCN2c3ncccc3Cc3ccccc3C2C1` (stereo not given) [Mirtazapine], for which the optomotor response was -5.17.

As to `CCCc1nn(C)c2c(=O)[nH]c(-c3cc(S(=O)(=O)N4CCN(C)CC4)ccc3OCC)nc12` [Sildenafil citrate], the optomotor response is -12.3.

For `NC(=O)N1c2ccccc2C=Cc2ccccc21` [Carbamazepine], the optomotor response was -9.08.

For `CCN(Cc1ccncc1)C(=O)C(CO)c1ccccc1` (stereo not given) [Tropicamide], the optomotor response is -0.214.

Turning to `CC(C)(C#N)c1cc(Cn2cncn2)cc(C(C)(C)C#N)c1` [Anastrozole], the optomotor response is -1.59.

Turning to `CN[C@H]1CC[C@@H](c2ccc(Cl)c(Cl)c2)c2ccccc21` [Sertraline hydrochloride], the optomotor response was -8.12.

For `C[C@@H]1C[C@H]2[C@@H]3CCC4=CC(=O)C=C[C@]4(C)[C@@]3(F)[C@@H](O)C[C@]2(C)[C@@]1(O)C(=O)CO` [Dexamethasone], the optomotor response was 0.576.

Turning to `COc1cc([C@@H]2c3cc4c(cc3[C@@H](O[C@@H]3O[C@@H]5CO[C@@H](C)O[C@H]5[C@H](O)[C@H]3O)[C@H]3COC(=O)[C@H]23)OCO4)cc(OC)c1O` [Etoposide], the optomotor response was -4.84.

With `Cc1nnc(C(C)C)n1C1C[C@H]2CC[C@@H](C1)N2CC[C@H](NC(=O)C1CCC(F)(F)CC1)c1ccccc1` (stereo in doubt) [Maraviroc], the optomotor response worked out at 6.43.

With `COc1cccc2c1C(=O)c1c(O)c3c(c(O)c1C2=O)C[C@@](O)(C(=O)CO)C[C@@H]3O[C@H]1C[C@H](N)[C@H](O)[C@H](C)O1` [Doxorubicin hydrochloride], the optomotor response came out at 6.53.

Regarding `O=C(Nc1c(Cl)cncc1Cl)c1ccc(OC(F)F)c(OCC2CC2)c1` [Roflumilast], the optomotor response is -10.8.
